Inconclusive results are not listed. A call without a number means that no potency is given here. Active and inactive are the calls of the source. Calls come from the whole dose curve; as a rule, active = well fitted inhibition curve with a large enough effect in the repeat runs; inconclusive = weak or mixed curves; inactive = flat fitted curve, though single readings scatter.
Potency is the fitted concentration of half-maximal effect.

A short description of this test: qHTS assay to identify small molecule HDAC inhibitors (AID 1259364). For activity change, negative = inhibition: top concentration of the series differs between compounds. Note: nearly all actives have a fitted effect of over 45% in size. As to conditions: HCT-116 HDAC-Glo I/II luminescence, 2 h; series mostly up to 92.4 µM. The source says:
U.S. Tox21 Program National Center for Advancing Translational Sciences [NCATS] NIH Chemical Genomics Center [NCGC] U.S. Environmental Protection Agency [EPA] National Institutes of Environmental Health Sciences [NIEHS] National Toxicology Program [NTP] U.S. Food and Drug Administration [FDA] Tox21 Assay Overview: Histone deacetylases (HDACs) are a group of epigenetic enzymes that regulate gene expression by histone deacetylation. HDACs are capable of introducing epigenetic modifications and such aberrations contribute to the onset and progression of several human diseases, thus making HDACs a popular therapeutic target. For identifying endogenous class I/II HDAC inhibitors a homogenous, luminogenic HDAC I/II cell based assay was used to measure the relative activity of class I and II HDACs from cells. Wild type HCT-116 cells were used to screen Tox21 libraries for identifying class I/II HDAC inhibitors.
Tox21 Assay Protocol Summary: HCT-116 cells were dispensed at 1,500 per well in 5uL of culture medium into white solid bottom 1536-well plates (Greiner Bio-One, Monroe, NC) using a Multidrop Combi (Thermo Scientific, Waltham, MA) dispenser. The assay plates were incubated at 37 C and 5% CO2 for an overnight, and then 23nL of compounds dissolved in DMSO and positive control were transferred using a Pintool station (Wako, San Diego, CA). The assay plates were incubated at 37C and 5% CO2 for 2hr. After compound treatment, 4uL of HDAC-Glo reagent (Promega Corporation, Madison, WI) was added to each well of the assay plates using Flying Reagent Dispenser (FRD, Aurora Discovery, San Diego, CA) and incubated the assay plates at room temperature for 30min. The luminescence signal was quantified using a ViewLux plate reader (Perkin Elmer, Shelton, CT).
Turning to `CCS(=O)(=O)CCn1c([N+](=O)[O-])cnc1C`, the Potency result was “inactive”.
As to `COc1cc2c(Nc3ccc(Br)cc3F)ncnc2cc1OCC1CCN(C)CC1`, the Potency result was “inactive”.
The same measure, in the same setting: the entry for `CCCCC/C=C/CC(=O)OC` is “inactive”.
Regarding `Cc1ccccc1C`, the Potency entry was “inactive”.
On the same count and under the same terms, the entry for `CC(C)=CC(C)(C)C` is “inactive”; for `CC(=O)OCCCc1ccccc1` it is “inactive”.
For `C=COCCOCCOC=C`, the Potency result is “inactive”.
On the same count and under the same terms, the entry for `CCCCOC(=O)C(C)OC(=O)CCC` (stereo not given) is “inactive”.
The same measure, in the same setting: to `C[C@H]1O[C@H](O[C@H]2[C@H](O)[C@@H](O)[C@@H](O[C@H]3[C@H](O)[C@@H](O)[C@H](O)O[C@@H]3CO)O[C@@H]2CO)[C@H](O)[C@@H](O)[C@@H]1N[C@H]1C=C(CO)[C@@H](O)[C@H](O)[C@H]1O` belongs “inactive”; to `NC(=O)C1(N2CCCCC2)CCN(CCCC(=O)c2ccc(F)cc2)CC1`, “inactive”; to `CCCC(C)CC` (stereo not given), “inactive”.
The same measure, in the same setting: the figure for `Cc1cc(O)c2c(c1)C(=O)c1cccc(O)c1C2=O` is 13.4 µM (active).
`Cc1nc(C)nc(N2C[C@@H](C)N(c3ccnc([C@@H](C)O)n3)[C@@H](C)C2)n1`: the Potency result is “inactive”.
Regarding `CCC(=O)c1ccc(O)cc1`, the Potency result is “inactive”.
The same measure, in the same setting: to `Cc1cc(C)cc([N+](=O)[O-])c1` belongs “inactive”.
Same read-out and setting: the entry for `CCN(CCO)c1cccc(C)c1` is “inactive”.
Turning to `CCOC(=O)C(C)(C)C`, the Potency entry is “inactive”.
Same read-out and setting: the entry for `CC(CC(=O)O)CC(C)(C)C` (stereo not given) is “inactive”; for `SCCSCCS` it is “inactive”.
Consider `CCOC(=O)CCc1ccccc1`, for which the Potency entry is “inactive”.
On the same count and under the same terms, the entry for `O=c1[nH]c(=O)c2ccccc2o1` is “inactive”; for `CCOC(=O)CC(CC(=O)OCC)(OC(C)=O)C(=O)OCC` it is “inactive”; for `C[N+](C)(C)CC(O)CCl` (stereo not given) it is “inactive”.
As for `Nc1cc(Cl)cc(S(=O)(=O)O)c1O`, the Potency entry is “inactive”.
The same measure, in the same setting: the entry for `NS(=O)(=O)c1ccc(Cl)c(S(N)(=O)=O)c1` is “inactive”.
Take `O=C(O)c1ccc(OCCN2CCCCC2)cc1`: the Potency entry was “inactive”.
Turning to `Nc1ccc(S(=O)(=O)NC(=O)c2ccccc2)cc1`, the Potency entry is “inactive”.
On the same count and under the same terms, the entry for `CCC(C)(C)C1CCC(=O)CC1` is “inactive”.
On to `O=C(CN1CCN(Cc2ccc3c(c2)OCO3)CC1)N1c2ccccc2Sc2ccccc21`, for which the Potency result was “inactive”.
Still for that read-out and setting: to `C=CC(C)(O)CC/C=C(\C)CC` (stereo not given) belongs “inactive”; to `CNCc1ccccc1`, “inactive”.
On the same count and under the same terms, to `O=S(=O)(O)SSS(=O)(=O)O` belongs “inactive”; to `CC(=O)OC(C(=O)c1ccccc1)c1ccccc1` (stereo not given), “inactive”.
Still for that read-out and setting: the entry for `CCN(CC)C(=O)C1CN2CCc3cc(OC)c(OC)cc3C2CC1OC(C)=O` (stereo not given) is “inactive”.
Take `Cc1ccccc1OCC1CO1` (stereo not given): the Potency entry is “inactive”.
On to `Cc1nc2n(c(=O)c1CCN1CCC(C(=O)c3ccc(F)cc3)CC1)CCS2`, for which the Potency entry is “inactive”.
The same measure, in the same setting: the entry for `OC[C@@H](O)[C@H](O)[C@@H](O)[C@@H](O)CO` is “inactive”; for `CCCCCCCC[Si](OCC)(OCC)OCC` it is “inactive”; for `Cn1c(=O)c2c(ncn2CC2OCCO2)n(C)c1=O` it is “inactive”.
Consider `Nc1c(NC/C=C\COc2cc(CN3CCCCC3)ccn2)c(=O)c1=O`, for which the activity change, negative = inhibition was -4.93% [at 19 µM] (inactive).

These data come from PubChem BioAssay (Tox21).
